Experimental data taken from the supplement of paper PMC3334620.
Over roughly 33,000 sequences, “E-score (-0.5 to 0.5)” has its median near -0.013; the highest 2% begin near 0.3. Many of the other results were omitted from the sample, so the highest values are more common in it than they were.

Biological target: T1, Msn1 (UniProt P22148)
T1 sequence: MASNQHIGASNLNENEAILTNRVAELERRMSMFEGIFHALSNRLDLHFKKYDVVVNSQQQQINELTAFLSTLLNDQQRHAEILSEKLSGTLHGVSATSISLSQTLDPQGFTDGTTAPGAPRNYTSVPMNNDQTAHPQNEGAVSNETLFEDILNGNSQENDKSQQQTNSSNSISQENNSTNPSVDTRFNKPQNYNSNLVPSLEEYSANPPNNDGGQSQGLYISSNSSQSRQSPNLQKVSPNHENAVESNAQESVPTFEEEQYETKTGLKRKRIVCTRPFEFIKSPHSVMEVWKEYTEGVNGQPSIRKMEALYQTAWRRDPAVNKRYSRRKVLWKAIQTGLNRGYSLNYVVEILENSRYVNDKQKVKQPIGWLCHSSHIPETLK
Assay: PBM E-score (8-mer binding enrichment) (E-score (-0.5 to 0.5)); higher = stronger / more preferred TF binding
Settings: protein concentration: 200 nM; construct: GST-full length
How it was run: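 Full-length yeast transcription factors or their DNA-binding domains, GST-tagged and expressed with PURExpress, were applied at about 100-200 nM to universal all-10-mer Agilent arrays. These arrays had been made double-stranded by primer extension on fresh or once-stripped slides. Detection used fluorescent anti-GST, normalisation used masliner, and E-scores for ungapped eight-base words pooled with reverse complements came from the Universal PBM Analysis Suite.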

Row | Sequence | PBM E-score
1 | ACCAGAGC | -0.124
2 | GTTTGTCA | 0.299
3 | ACACATCC | 0.0829
4 | AAATTTGA | 0.19
5 | ACATATGG | 0.262
6 | CCAATAGC | -0.0522
7 | TGTGCGAA | -0.0498
8 | GCACCTTA | 0.00327
9 | GGTGGTAC | -0.152
10 | AACGACAT | 0.417
11 | AAGGACTA | -0.00885
12 | CGGACCGA | 0.165
13 | ACAAAATA | 0.188
14 | ATTTAGAG | 0.0544
15 | AAACGCCT | -0.0244
16 | AAGGACCT | 0.0694
17 | AGCCCTGC | -0.252
18 | ATCGGACG | 0.00151
19 | AAATGTGT | 0.292
20 | GCCGATTA | -0.0616
21 | AGAGTCCT | -0.0894
22 | AATGCGTG | 0.0114
23 | TGCGGACA | 0.427
24 | AAGACTAT | -0.0507
25 | ACGACCTA | -0.0056
26 | ACTGTCCG | 0.183

Row | Sequence | PBM E-score
27 | ACATAAAT | 0.307
28 | ATGGAAAT | 0.0754
29 | AGGTACAG | 0.00868
30 | GCCTTTCC | -0.0629
31 | TCGGCCGA | 0.31
32 | GTGTCTGA | 0.185
33 | CGACATGC | 0.218
34 | AACATAAC | 0.0281
35 | TCCTTCGA | 0.11
36 | GATGTCGA | 0.0163
37 | GATGACTA | -0.0556
38 | AGGACAAG | 0.472
39 | CTTTATGA | 0.0103
40 | AAGACATT | 0.414
41 | GTTGTTAA | 0.334
42 | ATGTACAG | 0.185
43 | CGCTCTGC | -0.112
44 | CACATACC | 0.0401
45 | CAGAATGC | -0.094
46 | CGAGCTAA | -0.0305
47 | TCACGACA | 0.322
48 | CCATGTCC | 0.434
49 | TAAGACAA | 0.395
50 | ACGTCCGC | 0.14
51 | GAGTCTCA | 0.00041
52 | ACCCGCGC | 0.0994

Row | Sequence | PBM E-score
53 | AATGTGTC | 0.3
54 | GATGTCGC | 0.0908
55 | AACATCCC | 0.0693
56 | CTATGTCA | 0.167
57 | CAGAGACA | 0.204
58 | ATTAGTCA | 0.0896
59 | AGCCTGTG | -0.221
60 | ATCAGACA | 0.173
61 | GTACTAGA | 0.308
62 | CAGACAAC | 0.212
63 | GTTAGACA | 0.33
64 | CCGTTGTC | 0.304
65 | CGACGACA | 0.17
66 | GTTCGAGA | 0.11
67 | AAGGACTT | 0.347
68 | AGGAATTC | -0.0844
69 | AAATAGCA | -0.00406
70 | GCGATCAA | -0.0507
71 | AAGCGCTA | -0.0275
72 | GATTGTGC | -0.0365
73 | GTACCTGA | 0.149
74 | ATTAGGGA | 0.0137
75 | CCCCAATC | -0.222
76 | AGTAAGCG | -0.082
77 | CGTGGCAC | 0.0166
78 | GGAACAAC | 0.0504

Row | Sequence | PBM E-score
79 | CTGTCCTA | 0.346
80 | ATCCGAAG | 0.0243
81 | ATGTCGCC | 0.115
82 | ACGTGTCT | 0.16
83 | TAGGACAA | 0.491
84 | CGAACATA | 0.128
85 | CTTCCAGA | -0.0473
86 | GGAGTTAA | 0.0335
87 | GGAGACAA | 0.32
88 | ATAATGTC | 0.427
89 | GACACAAA | 0.395
90 | ATTTGTAG | 0.162
91 | GTAGACAC | 0.0944
92 | AAGTCACA | 0.127
93 | CCTCCTGA | -0.153
94 | TACTTCAA | 0.16
95 | CCTGACAA | 0.202
96 | CGGACCAC | -0.0995
97 | TAAAGATA | 0.0041
98 | ACTCCCTG | -0.28
99 | CGGACAGA | 0.302
100 | CATTGTAC | 0.0768
101 | GTGTCCTA | 0.468
102 | AATCTACA | 0.058
103 | AAACGTCT | 0.24
104 | TGTCCACA | 0.455

Row | Sequence | PBM E-score
105 | AATTAGTC | 0.272
106 | ACAGTACA | 0.189
107 | AGGAGACG | -0.298
108 | AAATGTAG | -0.0386
109 | TGGTCTAA | -0.0904
110 | CGGCAGCC | -0.118
111 | CAATGTGG | 0.111
112 | AAATGTCG | 0.412
113 | ATTTGTCG | 0.451
114 | ACGTCCTG | 0.0274
115 | AAAGACCG | 0.0194
116 | CGCGGGCC | -0.105
117 | ATACAATC | -0.0273
118 | ATTGTTAA | 0.0881
119 | CTTCCGGA | 0.132
120 | GGATCATA | -0.0918
121 | AATTTGAC | 0.194
122 | CCGTGTCA | 0.121
123 | GCCCTGCC | -0.296
124 | AGAGACAG | 0.0165
125 | GTGGACAA | 0.468
126 | GCGGCCGA | -0.0302
127 | CGACAAAA | 0.423
128 | ACATATTA | 0.351
129 | CACATTCC | 0.0503
130 | GGGACACC | 0.185

Row | Sequence | PBM E-score
131 | CTGCTACC | -0.0604
132 | GGACTTCA | 0.0504
133 | AGGTCCTG | 0.0441
134 | AAATTTGT | 0.363
135 | GACATTGC | 0.434
136 | GACAAGCA | 0.278
137 | GCCTTCGC | -0.098
138 | ACGTGCTA | -0.167
139 | GCAAATTA | -0.0115
140 | CACGGCTG | -0.156
141 | CGACAATC | 0.113
142 | CCAAGGGC | -0.126
143 | TCTGACAA | 0.198
144 | CGACTTTA | 0.201
145 | ACAGGGAT | -0.147
146 | AATTGGAT | 0.157
147 | AGAACAAT | 0.0106
148 | CTGGACAA | 0.43
149 | ACGTTGTC | 0.119
150 | AAGGCTAG | 0.0752
151 | TGGCGAAA | -0.095
152 | AGAAGAGC | -0.0669
153 | AACTTGTA | 0.107
154 | CGGTGTCA | 0.0418
